Rows were chosen to be rich in hits. Some 17% of all compounds tested hit in one or more screens of this group.
ATXN2 expr inh: reduces ATXN2 reporter expression in HEK-293 cells; Potency, µM (titrated, usually from 57 µM), actives largely listed as inhibitors; 0.72% of 360,000 active; HEK-293 ATXN2-luciferase reporter, luminescence, 24 h; AID 1745845; note: nearly all actives have a fitted effect of over 55% in size
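qHTS (up to 57 uM final) was run with 24 h compound exposure of reporter cells at 37 °C. Each well was multiplexed: SteadyGlo luminescence measured ATXN2-luciferase expression after a fluorogenic Gly-Phe-AFC viability readout (25 uM final).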
TDP1 cell CPT: DT40-hTDP1 cell growth loss with CPT; chicken DT40 Tdp1-/-;hTDP1 cells + 20 nM CPT, ATP luminescence, 48 h; Potency, µM (series often up to 46.2 µM), actives largely listed as inhibitors; 12% of 420,000 active; note: nearly all actives have a fitted effect of over 55% in size
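Cell growth measured by CellTiter-Glo luminescence after a minimum 48 h, 37 C compound exposure with 20 nM CPT in Tdp1-knockout DT40 cells stably expressing hTDP1, seeded 400/well; qHTS titration format.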
HepG2 tox: kills HepG2 cells in TGF-b inhibitor counter-screen. AID 588856. 0.76% of 410,000 active. Potency, µM (series often up to 46.1 µM), most hits filed as cytotoxic. HepG2 CAGA-GFP viability, ATP luminescence, 18 h
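HepG2 CAGA-GFP cells (1000/well, DMEM with 1% FBS) received compound, then TGF-beta at 500 pg/mL final, and were incubated 18 hours at 37 degrees C. Viability was read by CellTiter-Glo luminescence. Media-only wells were set as complete cell-killing and DMSO as no toxicity.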
S2 tox: viability counter-screen for ATXN expression inhibitors; S2 cells (HEK-293 line with an ATXN2-luciferase reporter) viability, CellTiter-Fluor protease fluorescence, 24 h; Potency, µM (titrated, usually from 56.7 µM), actives largely listed as cytotoxic; 0.49% of 400,000 active; AID 651635; note: nearly all actives have a fitted effect of over 40% in size
TGFb inhibitor: blocks TGF-b signaling. 1.2% of 410,000 active. Potency, µM (titrated, usually from 46.1 µM), hits mostly inhibitors. HepG2 CAGA-GFP TGF-b/SMAD3 reporter, GFP fluorescence, 18 h; TGF-beta stimulated, 500 pg/mL final; note: nearly all actives have a fitted effect of over 65% in size
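Inhibition was scored as loss of TGF-beta-induced (500 pg/mL final, 18 hours, 37 degrees C) GFP in HEPG2 cells carrying a CAGA-GFP reporter, in DMEM with 1% FBS. Well GFP was summed per cell; Activity was normalised to unstimulated and stimulated DMSO wells, then concentration-response fitting.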
DT40 TDP1 no CPT: qHTS for Inhibitors of human tyrosyl-DNA phosphodiesterase 1 (TDP1): qHTS in cells in absence of CPT; DT40 Tdp1-/- hTDP1 cells, no CPT, ATP luminescence, 48 h; Potency, µM (highest dose often 46.2 µM), most hits filed as inhibitors; 15% of 420,000 active; AID 686978, 2013; note: nearly all actives have a fitted effect of over 55% in size
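Cells were dispensed at 400 per well, compounds added by pin tool, plates incubated ≥48 hr at 37 °C, then CellTiter-Glo added for 30 min at room temperature before luminescence reading. Line: DT40 Tdp1-/- complemented with hTDP1; camptothecin omitted.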
A number is an active result; – = inactive; ? = inconclusive; · = no result given; ! = not active in a repeat; [ ] = dose if it differs, or a comment. Calls come from the whole dose curve; as a rule, active = well fitted curve in the direction sought with a large enough effect; inconclusive = small, poorly fitted or top-dose-only effect, or another doubt; inactive = no such curve, though single readings can be large; an effect the other way counts as inactive or inconclusive.

SMILES | ATXN2 expr inh | TDP1 cell CPT | HepG2 tox | S2 tox | TGFb inhibitor | DT40 TDP1 no CPT
CCCCOc1ccc(C(=O)N/N=C/c2cn[nH]c2-c2ccc(OC)c(OC)c2)cc1 | ? | ? | – | ? | – | ?
Cc1cc(NC(=O)CSc2ncc(C(=O)Nc3ccccc3)c(=O)n2C)no1 | · | – | – | · | – | –
CCc1nccn1-c1cc(C(C)(C)C)nc2c(-c3ccc(Cl)cc3)cnn12 | – | ? | – | – | – | 18µM
Cc1cc(C(=O)CN2C(=O)c3cccc(N)c3C2=O)c(C)n1Cc1cccs1 | – | ? | – | · | – | 20.6µM
CN1C[C@@H]2C(c3ccc(C(F)(F)F)cc3)C3(c4ccccc4)CC2(C3)[C@H]1c1ccccc1 (stereo partly specified) | – | ? | – | ? | – | 16µM
CC(C)CC(NS(=O)(=O)OCC(Cl)(Cl)Cl)c1ccccc1 (stereo unspecified) | ? | ? | – | · | ? | 16.4µM
COc1ccc(Cc2c(-c3ccc(C)cc3)nc3ccc(Cl)cn23)c(C)c1 | – | 23.1µM | – | ? | ? | 23.1µM
COc1ccccc1CN(C)C(=O)CN1CCN(CC(=O)Nc2ccccc2Cl)CC1 | – | 23.1µM | – | ? | – | 23.1µM
O=C(Cn1ncc2c3ccccc3n(Cc3cccc(Cl)c3)c2c1=O)Nc1ccc(F)cc1F | – | 29.1µM | – | – | – | 20.6µM
Cc1cc(C)c2c(c1)-c1c(ssc1=S)C(C)(C)N2C(=O)CN1C(=O)c2ccccc2C1=O | – | 21µM | – | – | – | ?
CCc1ccc2c(c1)NC(=O)C2(C)Cc1cccc(F)c1 (stereo unspecified) | ? | ? | – | ? | – | ?
CCOc1ccccc1CNC(=O)c1cnc2sc(N3CCC(C)CC3)nn2c1=O | – | – | – | – | – | –
COc1ccccc1N1CCN(c2nc(C)nc3c2oc2ccccc23)CC1 | 35µM | 3.2µM | – | ? | ? | 2.8µM
Cc1c(C(=O)OC2CCCCC2)[nH]c2c1C(=O)CC(c1ccc(F)cc1)C2 (stereo unspecified) | · | ? | – | · | – | ?
N[C@@]1(C(=O)O)CS(=O)(=O)[C@H]2[C@H](C(=O)O)[C@H]21 | – | · | · | · | · | ·
COc1cccc(NC(=O)CN(C)C(=O)/C=C/c2cn(-c3ccccc3)nc2-c2ccc(OC)c(OC)c2)c1 | – | ? | – | – | – | 18.4µM
CCN(CC)S(=O)(=O)c1ccc(Cl)c(NC(=O)COc2ccc(OC)cc2)c1 | – | – | – | – | – | –
CCC1(O)CC2CN(CCc3c([nH]c4ccccc34)C(C(=O)OC)(c3cc4c(cc3OC)N(C=O)C3C(O)(C(=O)OC)C(OC(C)=O)C5(CC)C=CCN6CCC43C65)C2)C1 (stereo unspecified) | – | 0.092µM | – | ? | ? | 0.146µM
COc1cccc(-c2ccc3ncnc(NCCc4c[nH]c5ccc(OC)cc45)c3c2)c1 | · | 23.1µM | · | · | · | 20.6µM
COc1ccc(N(C(=O)CNC(=O)c2ccco2)C(C(=O)NCC2CCCO2)c2ccccc2)cc1OC (stereo unspecified) | – | – | – | – | – | ?
Cc1[nH]c2ccccc2c1C(=O)C(C)OC(=O)c1ccc([N+](=O)[O-])o1 (stereo unspecified) | – | ? | – | – | ? | 16µM
O=C(Nc1cccc(Cl)c1)Nc1ccccc1C(=O)NCc1ccco1 | – | 18µM | – | – | – | 18µM
COc1cccc(Nc2nc3cc(C)ccc3nc2NS(=O)(=O)c2ccc(Cl)cc2)c1 | – | 5.17µM | – | ? | 7.94µM | 4.11µM
COc1ccc(N(CC(=O)N2CCc3ccccc32)S(=O)(=O)c2c(C)nn(C)c2C)cc1 | – | ? | – | – | – | ?
COc1ccccc1CCc1nnc(CCC(=O)NCCC2CCCCO2)o1 (stereo unspecified) | · | – | – | – | – | –
SMILES | ATXN2 expr inh | TDP1 cell CPT | HepG2 tox | S2 tox | TGFb inhibitor | DT40 TDP1 no CPT
COC(=O)Nc1c(-c2ccccc2)nc2ccc(Cl)cn12 | – | – | – | – | – | –
CCOc1ccc(NS(=O)(=O)c2ccc(NS(=O)(=O)c3ccccc3)cc2)cc1 | – | – | – | – | – | –
Cc1ccc(N(C)S(=O)(=O)c2ccc(-c3cc(C)no3)s2)cc1 | · | 6.51µM | – | – | ? | –
CC1CC(C)CN(S(=O)(=O)c2ccc3c(c2)CC(C)N3C(=O)C2CC2)C1 (stereo unspecified) | · | 18µM | – | – | ? | 15µM
COc1ccc(NC(=O)c2nnn(CC(=O)Nc3ccc4c(c3)OCO4)c2N)cc1OC | – | – | – | – | – | –
Cc1cccc(NC(=O)c2ccc([N+](=O)[O-])o2)c1C | – | ? | – | – | ? | ?
CC(C)(C)n1ncc2c(=O)n(Cc3ccc(OC(F)(F)F)cc3)cnc21 | · | · | – | · | – | ·
